# About 3,000 (1.5%) of roughly 200,000 compounds were called active. Shown is part of a subset that was picked to be rich in actives. A number with no mark means an inactive call.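 How the source made its calls: active means inhibition above about 50% when tested at 10 µM (limit read from the data); inactive means the rest.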
# Target: Luciferin 4-monooxygenase (Photinus pyralis) (UniProt P08659)
# Experiment: firefly luciferase enzyme inhibitors, primary screen, artefact control for luciferase-based inhibitor screens, biochemical, luminescence, ATPLite (AID 1006)
# Conditions: 10 min, at 10 µM, active compounds read high
# Sequence of Luciferin 4-monooxygenase (Photinus pyralis) (P08659 whole entry, looked up): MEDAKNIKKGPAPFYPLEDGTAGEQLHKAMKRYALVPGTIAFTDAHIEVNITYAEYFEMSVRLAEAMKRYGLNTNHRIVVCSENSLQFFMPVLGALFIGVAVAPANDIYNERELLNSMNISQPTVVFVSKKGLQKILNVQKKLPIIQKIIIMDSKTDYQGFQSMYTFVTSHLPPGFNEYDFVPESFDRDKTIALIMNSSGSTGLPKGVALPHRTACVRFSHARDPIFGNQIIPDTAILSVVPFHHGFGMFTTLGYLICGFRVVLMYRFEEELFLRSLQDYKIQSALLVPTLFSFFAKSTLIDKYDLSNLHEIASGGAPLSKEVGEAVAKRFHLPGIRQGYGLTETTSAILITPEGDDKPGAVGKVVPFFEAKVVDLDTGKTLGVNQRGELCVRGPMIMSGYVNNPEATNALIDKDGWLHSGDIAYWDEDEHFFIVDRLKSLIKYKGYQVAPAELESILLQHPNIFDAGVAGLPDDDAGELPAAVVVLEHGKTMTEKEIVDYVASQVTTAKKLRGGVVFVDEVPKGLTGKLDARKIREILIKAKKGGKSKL
row,Compound,inhibition
1,COc1cccc(CC2(CO)CCCN(Cc3nc(-c4cccs4)oc3C)C2)c1 (stereo not given),-8.7%
2,COc1ccc(OC)c(/C=C/C(=O)OCC(=O)Nc2ccc3c(c2)OCCO3)c1,0.6%
3,Cn1c(N)cc(-c2ccc(F)cc2)c(C#N)c1=O,-3.4%
4,COc1ccccc1N1CCN(CC(=O)NCCc2ccc(S(N)(=O)=O)cc2)CC1,-3%
5,CN1CCCC(OC(=O)COc2ccc(Br)cc2)C1 (stereo not given),-7.7%
6,CCn1nc(C)cc1C(=O)N1CCCC(C(=O)c2cccc(OC)c2)C1 (stereo not given),5.6%
7,CC(C)N1C(=O)N(c2ccccc2)C(C)(O)CC1(C)C (stereo not given),-5.4%
8,N/C(=N\OC(=O)c1cc(-c2ccccc2)nc2ccccc12)c1ccncc1,1.6%
9,Cc1ccc(-n2[nH]c(C)c(/C=N/NC(=O)c3cccc([N+](=O)[O-])c3)c2=O)cc1C,94.9% (active)
10,Cc1ccc(-c2noc(CCC(N)=O)n2)cc1,0.2%
11,CC(C)CCC(C)NC(=O)c1ccc2nccnc2c1 (stereo not given),2.8%
12,COc1ccc(-n2nnnc2SCC(=O)Nc2ccccc2)cc1,-8%
13,Cc1ccc(OC(=O)c2cc3ccccc3o2)cc1,73.3% (active)
14,COc1cccc(CNC(=O)c2n[nH]c3ccccc23)c1,51.1% (active)
15,O=C(CC1CCCCC1)NCc1ccc(F)cc1,-3.7%
16,COc1ccc(/C=C/C(=O)Nc2ccc3c(c2)OCCO3)cc1OC,10.1%
17,CCOC(=O)C1=C(N)N(c2ccc(C)cc2)C2=C(C(=O)CCC2)C1c1cccs1 (stereo not given),-3.4%
18,O=C(Oc1ccc([N+](=O)[O-])cc1)c1ccc(Cl)c(S(=O)(=O)N2CCCCC2)c1,-5.6%
19,O=C(Nc1nc2ccccc2s1)c1ccc2c(c1)OCO2,83.9% (active)
20,O=C(Nc1ccccc1)Nc1nc2ccccc2s1,52.9% (active)
21,Cc1ccc(N(CC(=O)Nc2cccc(N(C)S(C)(=O)=O)c2)S(C)(=O)=O)cc1,1.1%
22,O=C(CCCN1C(=O)/C(=C/c2ccco2)SC1=S)Nc1ccccc1,-3.2%

row,Compound,inhibition
1,CCc1ccc2oc(-c3ccc(N)cc3)nc2c1,80.7% (active)
2,Cc1cc(C)cc(C(=O)N(CCc2ccccc2)C2=CC3CCC(C2)N3C)c1 (stereo not given),-2.2%
3,Cc1noc(C)c1/C=N/Nc1ccc2ccccc2n1,13.4%
4,CCOc1ccc(S(=O)(=O)N/N=C(\C)c2ccc(Cl)c(Cl)c2Cl)cc1,1.5%
5,O=C(NNC(=S)NC1CCCCC1)c1ccccc1Cl,-0.5%
6,COc1ccc(NC(=O)Nc2ccc3nc(C)c(C)nc3c2)cc1,-4.8%
7,Cc1ccc(-c2cc(C(F)(F)F)n3ncc(C(=O)N4CCCCC4c4cccnc4)c3n2)cc1 (stereo not given),-6.3%
8,COc1cc(CNC2CCCCC2)c(Br)cc1OC1CCCC1,-3.7%
9,O=C(N/N=C/c1c(Cl)[nH]c2ccccc12)c1sc2ccccc2c1Cl,5%
10,Cn1c(=NC(=O)C2CC2)sc2cc(F)cc(F)c21,0.6%
11,COc1ccc2[nH]c(=O)c(-c3noc(-c4ccc(F)cc4)n3)cc2c1,-1.9%
12,COc1cc(SC)ccc1C(=O)NCCOc1ccccc1Cl,-0.8%
13,O=C(O)/C=C/c1ccc(OCCCF)cc1,-2.5%
14,C=CCn1c(C)cc(C(=O)CN2C(=O)c3ccccc3C2=O)c1C,57.4% (active)
15,COc1ccc(C(=O)NNC(=O)c2cc(C)[nH]n2)cc1,-3.5%
16,Cc1ccc(CN2C(=O)N/C(=C/c3cc(C)n(-c4ccccn4)c3C)C2=O)cc1,1.2%
17,COc1ccc(-c2cn3ccsc3n2)cc1,81.3% (active)
18,COC(=O)c1nc2ccccc2s1,-1.8%
19,Cc1ccc(N/C=C/C(=O)c2ccccc2)cc1C,91.4% (active)
20,c1ccc2sc(NN=C3CCCC3)nc2c1,62.8% (active)
21,Cc1cc(C)c2c(NC(=O)C3CC3)nn(C)c2n1,-5.8%
22,Cc1ccccc1C1=N/C(=C/c2cccnc2)C(=O)O1,34.5%

row,Compound,inhibition
1,COc1cccc(-c2ccc(SCC(=O)N3CCN(c4ccccc4)CC3)nn2)c1,-6.1%
2,CCCC(=O)Nc1ccc(C(=O)N/N=C/c2ccc[nH]2)cc1,-1.8%
3,O=C(NCCOc1ccccc1)c1ccccc1,14.7%
4,Cc1ccc(CN2CCN(Cc3ccc(OCCO)cc3)CC2CCO)o1 (stereo not given),-7%
5,COc1ccc(OC)c(-n2c(=S)[nH]c3cc(C(=O)N4CCCCC4)ccc3c2=O)c1,-6.8%
6,COc1cc(/C=N/Nc2nn3cnnc3c3ccccc23)cc(OC)c1OC,84.1% (active)
7,CC(=O)N1CCN(CC(=O)Nc2ccc(SC(F)F)cc2)CC1,-4.2%
8,CCCOC(=O)c1[nH]c2c(c1C)C(=O)CC(c1cc(OC)c(OC)c(OC)c1)C2 (stereo not given),-2.3%
9,CC(CC(=O)C1C(C)C=CCC1(C)C)NNC(N)=O (stereo not given),-6.1%
10,O=C(OC1CCOC1=O)c1cccc(S(=O)(=O)Nc2ccc(F)cc2)c1 (stereo not given),-4.8%
11,CCOc1ccc(N=Cc2c(O)n(-c3cccc(C)n3)c(=O)c3ccccc23)cc1,-1%
12,COc1ccccc1OCc1nc2ccccc2s1,57.9% (active)
13,CCc1ccc(N2CC(O)=C(c3nc4ccccc4c(=O)[nH]3)C2=N)cc1,1.7%
14,CC1CN/C(=C\C(=O)c2ccc(Br)cc2)C(=O)N1 (stereo not given),52.4% (active)
15,CCOC(=O)c1nn(-c2ccccc2F)c2nc(Nc3ccccc3)cc(=O)n12,-2.4%
16,O=C(CSc1nncs1)NC1CCCc2ccccc21 (stereo not given),-8.5%
17,COc1ccccc1-c1noc(CSc2nc(C)cc(=O)[nH]2)n1,-0.3%
18,Cc1ccc(N2CCN(C3=NC(=O)/C(=C\c4cccs4)S3)CC2)cc1,-3.4%
19,O=C(CCN1C(=O)C2C3C=CC(C3)C2C1=O)Oc1ccc2ccccc2c1 (stereo not given),-3.9%
20,CCn1c(/C=N/NC(=O)c2ccc(OC)cc2)nc2ccccc21,8.7%
21,Cc1cccc(OCC(=O)Nc2ccccc2F)c1,6.3%

# From PubChem BioAssay AID1006 (Sanford-Burnham Center for Chemical Genomics, 2008)
